{
  "source": "PubChem BioAssay (EPA / NIEHS)",
  "note": "The source made the active and inactive calls. Rule for the calls: active = hit-call score of the fitted dose curve at least 0.9, where 1 is the maximum; inactive = score below 0.9.",
  "data": [
    {"read-out": "Human Leukocyte Antigen - DR isotype (HLADR), HLA-DRA (gene 3122)", "assay": "BSK_3C_HLADR: BioMAP Diversity Plus: 3C Assay for Human Leukocyte Antigen - DR isotype (HLADR) Biomarker Activity (AID 2283019)", "conditions": "primary human endothelial cells (HUVEC); actives raise or lower the signal", "protocol": "BSK_3C is a cell-based, multiplexed-readout assay that uses umbilical vein endothelium, a human vascular primary cell, with measurements taken at 24 hours after chemical dosing in a 96-well plate.BSK_3C_HLADR is an assay component measured in the BSK_3C assay. It measures HLA-DR antibody related to regulation of gene expression using ELISA technology.Data from the assay component BSK_3C_HLADR was analyzed into 1 assay endpoint. This assay endpoint, BSK_3C_HLADR, was analyzed with bidirectional fitting relative to DMSO as the negative control and baseline of activity. Using a type of binding reporter, gain or loss-of-signal activity can be used to understand changes in the signaling as they relate to the gene HLA-DRA. Furthermore, this assay endpoint can be referred to as a primary readout, because this assay has produced multiple assay endpoints where this one serves a signaling function. To generalize the intended target to other relatable targets, this assay endpoint is annotated to the cell adhesion molecules intended target family, where the subfamily is MHC Class II.\nThe levels of cell surface (or secreted, indicated by the prefix \"s\") biomarker endpoints were measured by ELISA. Overt cytotoxicity to cells in confluent adherent cultures (all systems other than the BT system) was assessed by measuring total protein levels using sulforhodamine B (SRB) staining in parallel cultures at the time of biomarker measurements, indicated as SRB endpoints. For proliferation assays for adherent cell types, individual cell types are cultured at sub-confluence and relative cell numbers quantified by SRB staining at time points optimized for each system (48 h: 3C and CASM3C systems; 72 h: BT and HDF3CGF systems; 96 h: SAg system). SRB was performed by staining cells with 0.1% SRB after fixation with 10% TCA and reading wells at 560 nm.Viability and proliferation of PBMC (T cells) was quantified by Alamar Blue reduction for the SAg and BT systems. For PBMC viability (referred to as PBMC Cytotoxicity within the assay endpoint names), cells were plated (75,000/well in a 96-well plate) and then chemical samples added for 1 h before addition of activators, SEB and TSST-1 (20 ng/mL final concentration each). Cells were incubated for 90 h. Then, Alamar Blue (20 uL/well) (Invitrogen, Cat DAL1100) was added for 6 h, and the plates were read with a fluorescence microplate reader at 546/580 nm (excitation/emission). For PBMC proliferation, cells were plated and activated as above but incubated for only 16 h prior to addition of Alamar Blue. Plates were read after 6 h.", "values": [
      {"molecule": "CC(C)(c1ccccc1)c1ccc(O)c(C(C)(C)c2ccccc2)c1", "AC50": "7.99 µM (active)"},
      {"molecule": "Nc1ccc(-c2ccc(N)c(Cl)c2)cc1Cl", "AC50": "2.43 µM (active)"},
      {"molecule": "CC(C)(OO)c1ccccc1", "outcome": "inactive"},
      {"molecule": "COC(=O)Cc1ccccc1", "outcome": "inactive"},
      {"molecule": "CCOP(=S)(OCC)SCCS(=O)(=O)CC", "outcome": "inactive"},
      {"molecule": "O=S(=O)(c1ccc(Cl)cc1)c1ccc(Cl)cc1", "outcome": "inactive"},
      {"molecule": "CCSC(C)CC1CC(=O)C(C(CC)=NOC/C=C/Cl)=C(O)C1", "note": "(stereo not given)", "outcome": "inactive"},
      {"molecule": "NC(=O)O", "outcome": "inactive"},
      {"molecule": "C[C@@H]1C[C@@H]([C@H](O)CC2CC(=O)NC(=O)C2)C(=O)[C@@H](C)C1", "AC50": "3.85 µM (active)"},
      {"molecule": "Nc1cccc2ccccc12", "outcome": "inactive"},
      {"molecule": "Nc1ncc([N+](=O)[O-])s1", "outcome": "inactive"},
      {"molecule": "O=Cc1cccc(Oc2ccccc2)c1", "outcome": "inactive"},
      {"molecule": "CCC(C)(C)c1ccc(O)c(C(C)(C)CC)c1", "AC50": "7.84 µM (active)"},
      {"molecule": "Oc1cccc2cccnc12", "AC50": "4.97 µM (active)"},
      {"molecule": "CCOP(=S)(OCC)Oc1ccc(S(C)=O)cc1", "note": "(stereo not given)", "outcome": "inactive"},
      {"molecule": "NC(=S)Nc1ccccc1", "outcome": "inactive"},
      {"molecule": "ClC1=C(Cl)[C@]2(Cl)[C@H]3[C@H]([C@H]4C=C[C@H]3C4)[C@@]1(Cl)C2(Cl)Cl", "AC50": "8.54 µM (active)"},
      {"molecule": "CCN1CCC2(CC1)COc1cc3c(cc12)N(C(=O)c1ccc(-c2ccc(-c4nnc(C)o4)cc2C)cc1)CC3", "AC50": "13 µM (active)"},
      {"molecule": "CC(C)(C)CC(C)(C)c1ccc(O)cc1", "AC50": "6.4 µM (active)"},
      {"molecule": "COc1cc(OC)nc(NC(=O)NS(=O)(=O)c2ncccc2C(=O)N(C)C)n1", "outcome": "inactive"},
      {"molecule": "CC(=O)OC(c1ccccc1)C(Cl)(Cl)Cl", "note": "(stereo not given)", "outcome": "inactive"},
      {"molecule": "ClCC(Cl)CCl", "outcome": "inactive"},
      {"molecule": "O=C(OC1CCCCC1)c1ccccc1C(=O)OC1CCCCC1", "AC50": "8.72 µM (active)"},
      {"molecule": "OCc1ccco1", "outcome": "inactive"},
      {"molecule": "CN(C)N=O", "outcome": "inactive"},
      {"molecule": "O=[N+]([O-])c1ccc(O)c([N+](=O)[O-])c1", "AC50": "28 µM (active)"},
      {"molecule": "O=C1C2(Cl)C3(Cl)C4(Cl)C(Cl)(Cl)C5(Cl)C3(Cl)C1(Cl)C5(Cl)C24Cl", "note": "(stereo not given)", "AC50": "8.22 µM (active)"},
      {"molecule": "COC(=O)c1sccc1S(=O)(=O)NC(=O)Nc1nc(C)nc(OC)n1", "outcome": "inactive"},
      {"molecule": "CC(C)CCCCCCOC(=O)c1ccccc1C(=O)OCCCCCCC(C)C", "outcome": "inactive"},
      {"molecule": "CCCCC(CC)CO[N+](=O)[O-]", "note": "(stereo not given)", "AC50": "35.4 µM (active)"},
      {"molecule": "C(=NC1CCCCC1)=NC1CCCCC1", "AC50": "10.2 µM (active)"},
      {"molecule": "Oc1c(I)cc(I)cc1I", "AC50": "9.5 µM (active)"},
      {"molecule": "CC(C)(C)c1cc(O)ccc1O", "AC50": "32.4 µM (active)"},
      {"molecule": "C=CC(=O)OCCCCCC(C)C", "outcome": "inactive"},
      {"molecule": "Cc1ccccc1N", "outcome": "inactive"},
      {"molecule": "COP(=S)(OC)Oc1ccc(S(=O)(=O)N(C)C)cc1", "AC50": "32.3 µM (active)"},
      {"molecule": "CC(C)c1ccc(CO)cc1", "outcome": "inactive"},
      {"molecule": "CCC(=O)C(CC(C)N(C)C)(c1ccccc1)c1ccccc1", "note": "(stereo not given)", "outcome": "inactive"},
      {"molecule": "CCOP(=S)(OCC)SCSP(=S)(OCC)OCC", "outcome": "inactive"},
      {"molecule": "CCOC(=O)/C=C(C)/C=C/C[C@@H](C)CCCC(C)C", "AC50": "28.1 µM (active)"}
    ]}
  ]
}
